Measured values as given in PubChem BioAssay (Tox21).
Active and inactive are the calls of the source. The call rests on the fitted dose curve; in most records, active means well fitted curve in the direction sought with a large enough effect in the repeat runs; inconclusive means weak or mixed curves; inactive means flat fitted curve, though single readings scatter.

Experiment: qHTS assay to test for compound auto fluorescence at 535 nm (green) in HepG2 cell free culture (AID 720686)
Conditions: Cell-free medium, green autofluorescence 485/535 nm; series mostly up to 91.3 µM
Description: U.S. Tox21 Program National Center for Advancing Translational Sciences [NCATS] NIH Chemical Genomics Center [NCGC] U.S. Environmental Protection Agency [EPA] National Institutes of Environmental Health Sciences [NIEHS] National Toxicology Program [NTP] U.S. Food and Drug Administration [FDA] Tox21 Assay Overview: Compound auto fluorescence often interferes with screening of the compound library against various biological targets and signaling pathways. Some of these compounds may have fluorophoric properties. Such properties may interfere with the assay outputs resulting in false positives and/or negatives. To decrease such complications and ensure the compound activities are relevant in terms of biological response, the Tox21 10K compound library was screened for auto fluorescence. From the fluorophores used as reporter signals in our screening assays, the auto fluorescence equivalencies of compounds against three fluorophores have been evaluated: Triamterene, Fluorescein and Rose Bengal sodium for blue, green and red fluorescence, respectively. The fluorescence intensities were measured using Excitation/Emission wavelengths at 405/460nm, 485/535nm and 540/590nm for blue, green and red labels, respectively. This assay includes the green fluorescence data.
Tox21 Assay Protocol Summary: 5 uL of culture medium (MEM containing 10% FBS) per well was dispensed into black wall/clear bottom 1536-well plates using a Multidrop Combi Dispenser (ThermoFisher Scientific, Waltham, MA). After 23 nL compound or DMSO vehicle was transferred into assay plate by a pintool work station (Kalypsys, San Diego, CA), fluorescence intensities in the assay plates were measured by an Envision (PerkinElmer, Shelton, CT) plate reader using three labels for measuring blue, green and red fluorescence at […] 460, 535 and 590nm respectively.
With `C=CCN1CC[C@]23c4c5ccc(O)c4O[C@H]2C(=O)CC[C@@]3(O)[C@H]1C5` the outcome was “inactive”.
For `O=C(O)COc1ccc(Cl)cc1`, the outcome was “inactive”.
With `NC(=O)C(Cl)(Cl)Cl` the outcome was “inactive”.
With `CC(C)(C)c1cc([N+](=O)[O-])cc([N+](=O)[O-])c1O` the outcome was “inactive”.
For `Cc1c(F)c(F)c(COC(=O)C2C(/C=C(\Cl)C(F)(F)F)C2(C)C)c(F)c1F` (stereo not given), the outcome was “inactive”.
With `CCCCCCC#N` the outcome was “inactive”.
In the case of `CCOP(=S)(OCC)SCn1nnc2ccccc2c1=O`, the outcome is reported as “inactive”.
In the case of `c1ccc(C2CC2)c(OCC2=NCCN2)c1`, the outcome is reported as “inactive”.
In the case of `CO/C=C(/C(=O)OC)c1ccccc1COc1cccc(C(F)(F)F)n1`, the outcome is reported as “inactive”.
For `c1ccc(CN2CCNCC2)cc1`, the outcome was “inactive”.
For `O=[N+]([O-])C(Br)(CO)CO`, the outcome was “inactive”.
In the case of `CCOP(=S)(OCC)Oc1cc(Cl)c(Br)cc1Cl`, the outcome is reported as “inactive”.
With `CN1[C@@H]2CC[C@H]1CC(OC(=O)c1cc(Cl)cc(Cl)c1)C2` (stereo not given in full) the outcome was “inactive”.
In the case of `CCOC(=O)C(Cl)C(C)=O` (stereo not given), the outcome is reported as “inactive”.
In the case of `C=CC(=O)OC(C)(C)C`, the outcome is reported as “inactive”.
In the case of `N#Cc1ccc(Cl)cc1`, the outcome is reported as “inactive”.
For `CCOS(C)(=O)=O`, the outcome was “inactive”.
For `O=S(=O)(Cl)c1ccccc1`, the outcome was “inactive”.
For `Brc1ccc(Oc2ccccc2)cc1`, the outcome was “inactive”.
With `Cc1ccc2ccccc2c1` the outcome was “inactive”.
For `CC/C(=N\OC/C=C/Cl)C1=C(O)CC(C2CCOCC2)CC1=O` (stereo not given), the outcome was “inactive”.
With `CCOP(=O)(OCC)Oc1ccc([N+](=O)[O-])cc1` the outcome was “inactive”.
With `C[C@H]1CNCCc2ccc(Cl)cc21` the outcome was “inactive”.
For `COC(=O)C(Br)CBr` (stereo not given), the outcome was “inactive”.
For `C#CCOC(C(=O)OCCN(C)C)(c1ccccc1)c1ccccc1`, the outcome was “inactive”.
For `COc1cc(Cl)c(OC)cc1Cl`, the outcome was “inactive”.
With `O=C(CCl)c1ccc(Cl)cc1Cl` the outcome was “inactive”.
In the case of `CCOP(=O)(OCC)O/C(=C/Cl)c1ccc(Cl)cc1Cl`, the outcome is reported as “inactive”.
In the case of `O=NN1CCNCC1`, the outcome is reported as “inactive”.
With `S=C=NCc1ccccc1` the outcome was “inactive”.
For `CC(=O)C(C)(C)C`, the outcome was “inactive”.
For `CCn1cc[n+](C)c1`, the outcome was “inactive”.
For `C[C@@H]1CC[C@H]2[C@@H](C)C(=O)O[C@@H]3O[C@@]4(C)CC[C@@H]1[C@]32OO4`, the outcome was “inactive”.
With `CC(C)=CCOc1c2occc2cc2ccc(=O)oc12` the outcome was “inactive”.
In the case of `Nc1ccc([N+](=O)[O-])cc1[N+](=O)[O-]`, the outcome is reported as “inactive”.
With `O=Cc1ccc(Cl)cc1Cl` the outcome was “inactive”.
With `CN(N=O)c1ccc([N+](=O)[O-])cc1` the outcome was “inactive”.
In the case of `Cl/C=C\C[N+]12CN3CN(CN(C3)C1)C2`, the outcome is reported as “inactive”.
For `CC(=O)CCC(C)=O`, the outcome was “inactive”.
For `O=C1CN=C(c2ccccc2)c2cc(Cl)ccc2N1CC1CC1`, the outcome was “inactive”.
